High-throughput results as filed in PubChem BioAssay.
Nrf2 ARE act = activates Nrf2 signaling. AREc32 ARE-luciferase reporter (MCF7-derived line), luminescence, 24 h. Potency, µM (highest dose often 46.1 µM), actives largely listed as activators. hit rate 0.31% among 410,000. AID 624171; also: nearly all actives have a fitted effect of over 65% in size
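Luminescent ARE reporter assay in AREc32_Fluc cells: overnight plating at 37 deg C, 24 hr compound incubation, Steady-Glo added, 30 min RT before reading.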
Apoferritin bind = binds horse apoferritin like a general anesthetic | apoferritin/1-aminoanthracene competitive binding, fluorescence | Potency, µM (highest dose often 77.5 µM), hits mostly inhibitors | hit rate 0.074% among 350,000 | P02791 | AID 485281; also: nearly all actives have a fitted effect of over 20% in size
Target sequence (P02791 2-175 limits assumed): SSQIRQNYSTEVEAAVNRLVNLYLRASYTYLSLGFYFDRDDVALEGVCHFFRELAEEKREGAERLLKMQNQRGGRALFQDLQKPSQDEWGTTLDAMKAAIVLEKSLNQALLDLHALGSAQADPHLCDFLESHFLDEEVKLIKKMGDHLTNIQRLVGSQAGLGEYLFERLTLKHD
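Read-out: endpoint 1-AMA fluorescence, excitation 380 nm and emission 535 nm, after compounds sit 10 min at room temperature with 10 uM horse-spleen apoferritin in 50% saturated 1-AMA/PBS. Values come from four-parameter Hill fits.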
Giardia kill = Giardia lamblia killing; Giardia lamblia trophozoite viability; AID 540267; activity change, % at 7.66 µM, hits read low; hit rate 0.15% among 340,000; in the data active = activity change below about -80%; inconclusive = between about -30% and that limit;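 also: parasites exposed to compound for two days anaerobically before the ATP read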
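Media and compound were dispensed first, then trophozoites at 100 cells/well; plates sat 48 hrs at 37 deg C without oxygen before ATP luminescence reagent was added and read after 15-30 min at room temperature.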
A549 tox-1 = counter-screen for Nrf2 inhibitors: cytotoxicity in A549 cells; A549 ARE-Fluc cells, CellTiter-Fluor viability, 18-24 h; Potency, µM (highest dose often 46 µM), actives largely listed as inhibitors; hit rate 0.16% among 390,000; AID 504648
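A549 ARE-Fluc cells in 5% FBS OPTI-MEM, 5000 cells/well, rested 2 h then exposed to compounds in concentration-response for 18-24 h at 37 °C. Viability by CellTiter-Fluor fluorescence (Ex 405/Em 525) after 30 min; luciferase luminescence (BugLite, 15 min, RT) read afterwards.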
Nrf2 block = inhibitors of Nrf2 signaling. A549 ARE-Fluc reporter, luciferase luminescence, 18-24 h. Potency, µM (titrated, usually from 46 µM), most hits filed as inhibitors. hit rate 2.1% among 360,000. AID 504444; also: nearly all actives have a fitted effect of over 60% in size
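Nrf2 activity is the BugLite luminescence, read 15 min after reagent at room temperature, following CellTiter-Fluor cytotoxicity readout (30 min, 37C). Compound titrations were applied for 18-24 h to 5000 A549 ARE_Fluc cells/well in 5% FBS OPTI-MEM.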
mIDH1 inhibitor = human IDH1 R132H inhibition; Potency, µM (series often up to 76.6 µM), actives largely listed as inhibitors; IDH1-R132H enzyme, NADPH consumption, diaphorase/resazurin fluorescence; hit rate 0.093% among 390,000; also: nearly all actives have a fitted effect of over 65% in size
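IDH1-R132H (0.5 ug/mL dispensed) in pH 7.5 Tris buffer was preincubated 30 min with compound, then given a substrate mix of 0.016 mM NADPH and 2 mM alpha-KG for 80 min at room temperature; remaining NADPH was read by diaphorase/resazurin fluorescence.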
FLuc enzyme inh = firefly luciferase inhibition, Nrf2 hit validation. purified firefly luciferase, luminescence inhibition. hit rate 4% among 1,400. Potency, µM (doses to about 57.5 µM), actives largely listed as inhibitors. shares compounds with Nrf2 block; also: nearly all actives have a fitted effect of over 65% in size
Target sequence (P08659 whole entry, looked up): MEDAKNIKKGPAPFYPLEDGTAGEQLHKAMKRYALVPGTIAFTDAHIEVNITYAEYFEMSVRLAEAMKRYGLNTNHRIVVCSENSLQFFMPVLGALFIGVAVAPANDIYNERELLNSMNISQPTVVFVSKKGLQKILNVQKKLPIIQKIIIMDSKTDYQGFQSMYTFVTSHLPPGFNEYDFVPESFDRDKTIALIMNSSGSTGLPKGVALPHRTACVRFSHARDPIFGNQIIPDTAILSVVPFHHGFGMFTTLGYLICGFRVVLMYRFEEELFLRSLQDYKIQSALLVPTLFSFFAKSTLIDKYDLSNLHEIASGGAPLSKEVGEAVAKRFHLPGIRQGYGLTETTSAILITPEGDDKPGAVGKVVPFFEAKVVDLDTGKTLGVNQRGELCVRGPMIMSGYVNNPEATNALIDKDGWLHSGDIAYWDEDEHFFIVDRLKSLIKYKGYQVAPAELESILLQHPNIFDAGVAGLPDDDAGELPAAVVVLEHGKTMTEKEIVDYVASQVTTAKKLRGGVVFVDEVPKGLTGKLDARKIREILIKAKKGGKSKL
A549 tox-2 = A549 cytotoxicity, Nrf2 inhibitor counterscreen; shares compounds with Nrf2 block; A549 ARE-Fluc cells, cytotoxicity counterscreen; Potency, µM (highest dose often 46.1 µM), usual class: inhibitors; hit rate 2% among 1,400; AID 720523;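 also: cells exposed to compounds for 18 to 24 hours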
ARE-Fluc inh = Nrf2 inhibition confirmed, A549 ARE-luciferase | A549 ARE-firefly luciferase reporter, luminescence | Potency, µM (titrated, usually from 46.1 µM), actives largely listed as inhibitors | AID 720524 | hit rate 74% among 1,400 | shares compounds with Nrf2 block; also: nearly all actives have a fitted effect of over 65% in size
Hits are given with their value; i = inactive; ? = inconclusive; nt = no result given; [ ] = remark or other dose. The list is not random: actives were taken first. Their share in the collection is about 2.3%. Unless noted, calls follow the shape of the dose curve; as a rule, active = well fitted curve in the direction sought with a large enough effect; inconclusive = small, poorly fitted or top-dose-only effect, or another doubt; inactive = no such curve, though single readings can be large; an effect the other way counts as inactive or inconclusive.

SMILES	Nrf2 ARE act	Apoferritin bind	Giardia kill	A549 tox-1	Nrf2 block	mIDH1 inhibitor	FLuc enzyme inh	A549 tox-2	ARE-Fluc inh
CC(C)C[C@H](NC(=O)[C@H](CCCCN)NC(=O)CNC(=O)[C@H](CC(C)C)NC(=O)[C@@H](NC(=O)[C@@H]1CSSC[C@H](N)C(=O)N[C@@H](CO)C(=O)N[C@@H](CC(N)=O)C(=O)N[C@@H](CC(C)C)C(=O)N[C@@H](CO)C(=O)N[C@@H]([C@@H](C)O)C(=O)N1)C(C)C)C(=O)N[C@@H](CO)C(=O)N[C@@H](CCC(N)=O)C(=O)N[C@@H](CCC(=O)O)C(=O)N[C@@H](CC(C)C)C(=O)N[C@@H](Cc1cnc[nH]1)C(=O)N[C@@H](CCCCN)C(=O)N[C@@H](CC(C)C)C(=O)N[C@@H](CCC(N)=O)C(=O)N[C@H](C(=O)N[C@@H](Cc1ccc(O)cc1)C(=O)N1CCC[C@H]1C(=O)N[C@@H](CCCNC(=N)N)C(=O)N[C@H](C(=O)N[C@@H](CC(N)=O)C(=O)N[C@H](C(=O)NCC(=O)N[C@@H](CO)C(=O)NCC(=O)N[C@H](C(=O)N1CCC[C@H]1C(N)=O)[C@@H](C)O)[C@@H](C)O)[C@@H](C)O)[C@@H](C)O	nt	i	nt	nt	nt	nt	nt	nt	nt
CC(=O)Nc1ccc(OC2=NS(=O)(=O)c3ccccc32)cc1	nt	nt	nt	i	?	nt	nt	nt	nt
CC1=C(C(=O)N(C(C)C)C(C)C)CC(CC(=O)NCc2ccco2)C(=O)N1CCC1=CCCCC1 (stereo unspecified)	i	nt	nt	nt	nt	nt	nt	nt	nt
CC(=O)c1ccc(NC(=O)CCc2c(C)nc3cc(-c4ccc(Cl)cc4)nn3c2C)cc1	i	i	nt	i	?	i	nt	nt	nt
O=S1(=O)N=C(Sc2ccc3c(c2)OCCO3)c2ccccc21	nt	nt	nt	i	i	nt	nt	nt	nt
O=c1[nH]c(=O)n([C@@H]2O[C@H](CO)[C@@H](O)[C@H]2O)cc1F	nt	nt	nt	nt	nt	nt	i	?	i
COc1ccc(NC(=O)CSc2nnc(C3CCCCC3)n2N)cc1	i	?	i	i	i	i	nt	nt	nt
COc1ccc(-n2nc3cc(C)c(NC(=O)COc4cccc(C)c4)cc3n2)cc1	i	i	nt	i	i	i	nt	nt	nt
CNc1cccnc1C=NNC(N)=S	i	nt	i	?	0.58µM	i	i	i	1.5µM
CC1(C)CC2CC(C)(CN2S(=O)(=O)c2ccc(C(=O)Nc3ccc(Cl)c(S(=O)(=O)N4CCOCC4)c3)cc2)C1 (stereo unspecified)	i	?	i	i	5.2µM	i	i	i	7.3µM
Cc1cccc(N2CCN(CCCNC(=O)C3CCCN(c4ncnc5c4nc4n5CCCCC4)C3)CC2C)c1 (stereo unspecified)	i	i	i	?	?	i	nt	nt	nt
Nc1c(Cl)ncnc1N/N=C/c1ccccn1	i	i	i	?	5.2µM	i	?	?	2.1µM
CCOc1ccccc1Nc1sc(C(=O)c2ccc(Cl)cc2)c(N)c1S(=O)(=O)c1ccccc1	i	i	nt	i	nt	i	nt	nt	nt
Cc1cc(C(=O)OCC(=O)NC(=O)C2CCCCC2)ccc1[N+](=O)[O-]	nt	nt	i	i	i	nt	nt	nt	nt
Fc1ccc2[nH]c3c(N4CCc5ccccc5C4)ncnc3c2c1	i	i	i	?	7.3µM	i	i	i	nt
CC(=Nc1ccc(O)cc1)c1sc2ccccc2c1O	?	i	i	i	?	i	nt	nt	nt
Cc1oc(-c2ccc(Cl)cc2)nc1CS(=O)CC(=O)NCCCN1CCN(Cc2ccccc2)CC1 (stereo unspecified)	i	i	i	i	5.8µM	i	i	i	12µM
CC1=C(C(=O)NC2CCCc3c2cnn3-c2cccc(C)c2C)OCCO1 (stereo unspecified)	i	i	i	i	7.3µM	i	i	i	12µM
Cn1c(=O)c2c(nc(SCC(=O)Nc3ccc(OC(F)(F)F)cc3)n2Cc2cccc(C(F)(F)F)c2)n(C)c1=O	i	i	nt	?	7.3µM	i	i	?	15µM
COc1cc2ccnc(Cc3cccc(OC)c3OC)c2cc1OC	i	i	i	i	3.7µM	i	i	i	16µM
CCCN(CCC)S(=O)(=O)c1ccc(C(=O)Nc2nnc(-c3cccc(OC)c3)o2)cc1	i[9.22 µM]	i	i	?	6.5µM	i	i	?	4.6µM
CCCCc1nn2c(=O)cc(COC(=O)c3cccc(NC(=O)c4cccs4)c3)nc2s1	i	i	nt	i	nt	i	nt	nt	nt
Cc1ccccc1NC1=C(Cl)C(=O)OC1OC(=O)c1ccccc1C (stereo unspecified)	?	i	i	?	1.6µM	i	i	i	?
O=C1CC(c2ccco2)Cc2[nH]c(=O)c(C(=O)Nc3ccccc3)cc21 (stereo unspecified)	nt	nt	nt	nt	nt	nt	i	i	?
O=[N+]([O-])c1ccc(S(=O)(=O)CC2CSc3nc4ccccc4n32)cc1 (stereo unspecified)	i	i	i	i	5.2µM	i	i	?	2.1µM
SMILES	Nrf2 ARE act	Apoferritin bind	Giardia kill	A549 tox-1	Nrf2 block	mIDH1 inhibitor	FLuc enzyme inh	A549 tox-2	ARE-Fluc inh
CC(C)(C)c1ccc(C(=O)N2CCCCCC2=O)cc1	i	i	i	i	9.2µM	i	?	i	3.7µM
CC(=O)c1ccc(NS(=O)(=O)c2ccc(-n3cccn3)cc2)cc1	i	i	nt	i	i	i	nt	nt	nt
Cc1cc(NCc2ccccn2)nc2ccccc12	i	?	i	i	i	i	nt	nt	nt
CCc1ccc(-n2c(=O)c3cccnc3n2CC(=O)Nc2cc(OC)ccc2OC)cc1	i	i	nt	i	i	i	nt	nt	nt
CC[n+]1c(/C=C/N(C)c2ccccc2)oc2ccc(F)cc21	i	i	i	i	6.5µM	i	i	i	5.8µM
CC[C@H](C)[C@H](NC(=O)[C@H](Cc1ccc(O)cc1)NC(=O)[C@H](Cc1cnc[nH]1)NC(=O)[C@H](CCCNC(=N)N)NC(=O)[C@H](CC(C)C)NC(=O)[C@H](C)NC(=O)[C@H](CO)NC(=O)[C@H](Cc1ccc(O)cc1)NC(=O)[C@H](Cc1ccc(O)cc1)NC(=O)[C@H](CCCNC(=N)N)NC(=O)[C@H](C)NC(=O)[C@H](CCSC)NC(=O)[C@H](CC(=O)O)NC(=O)[C@H](CCC(=O)O)NC(=O)[C@H](C)NC(=O)[C@@H]1CCCN1C(=O)[C@H](C)NC(=O)[C@H](CC(=O)O)NC(=O)[C@H](CCC(=O)O)NC(=O)CNC(=O)[C@@H]1CCCN1C(=O)[C@H](CC(N)=O)NC(=O)[C@H](CC(=O)O)NC(=O)[C@@H]1CCCN1C(=O)[C@H](CCCCN)NC(=O)[C@H](CO)NC(=O)[C@@H]1CCCN1C(=O)[C@@H](N)Cc1ccc(O)cc1)C(=O)N[C@@H](CC(N)=O)C(=O)N[C@@H](CC(C)C)C(=O)N[C@@H](CC(C)C)C(=O)N[C@H](C(=O)N[C@@H](CCCNC(=N)N)C(=O)N1CCC[C@H]1C(=O)N[C@@H](CCCNC(=N)N)C(=O)N[C@@H](Cc1ccc(O)cc1)C(N)=O)[C@@H](C)O	nt	i	nt	nt	nt	nt	nt	nt	nt
CN(c1ccccc1)S(=O)(=O)c1ccc(C(=O)Nc2nnc(-c3ccco3)o2)cc1	i	i	i	i	?	i	nt	nt	nt
O=C(NCCc1ccc(F)cc1)c1ccc(Cl)c(S(=O)(=O)N2CCOCC2)c1	i	nt	i	i	8.2µM	i	i	i	?
COc1ccc(C(=O)CC2(O)C(=O)Nc3c(C)cccc32)c(OC)c1OC (stereo unspecified)	i	i	nt	i	nt	i	nt	nt	nt
CCOc1ccc2nc(NC(=O)C3CCCN(S(=O)(=O)c4c(C)noc4C)C3)sc2c1 (stereo unspecified)	i	i	i	i	21µM	i	nt	nt	nt
CCCC(=O)O[C@]1(C(=O)CO)CC[C@H]2[C@@H]3CCC4=CC(=O)CC[C@]4(C)[C@H]3[C@@H](O)C[C@@]21C	i	i	i	i	0.0231µM	i	i	i	0.0146µM
COc1ccc(C(=O)Oc2c(Sc3ccccc3)c(C)nn2-c2ccccc2)c(OC)c1	i	i	nt	?	i[9.27 µM]	?	nt	nt	nt
COc1ccc(NC(=O)c2ccc3c(=O)n(-c4ccc(OC)cc4OC)c(=S)[nH]c3c2)c(OC)c1	i	i	i	i	26µM	i	nt	nt	nt
O=C(COc1ccc2c(-c3ccccc3)cc(=O)oc2c1)Nc1cccnc1	i	i	i	i	2.3µM	i	i	i	1.8µM
CCN1/C(=C/c2ccc3cc(C)cc(C)c3[n+]2CC)Sc2cc(C)ccc21	i	i	i	16µM	?	i	i	?	1.6µM
COc1ccc(NS(=O)(=O)c2ccc(NC(=O)c3ccc(N(C)S(C)(=O)=O)cc3)cc2)c(OC)c1	i	i	i	i	1.8µM	i	i	i	2.6µM
